# Hits are enriched below; roughly 13% of the tested compounds scored in any of these assays.
# USP8 block = inhibitors of human USP8 deubiquitinase. purified USP8, Ub-rhodamine cleavage fluorescence, 30 min. inhibition, % at 20 µM. 4.2% of 47,000 active
# USP17 inh = inhibitors of human USP17 deubiquitinase; A8MUK1; inhibition, % at 50 µM; 6.5% of 47,000 active; purified USP17, Ub-rhodamine cleavage fluorescence, 3 h
# USP30 inh = inhibitors of human USP30 deubiquitinase. purified USP30, Ub-rhodamine cleavage fluorescence. 5.3% of 47,000 active. AID 1645860. inhibition, % at 25 µM
# USP28 inh = human USP28 deubiquitinase inhibition; Q96RU2; purified USP28, Ub-rhodamine cleavage fluorescence, 30 min; inhibition, % at 25 µM; 3% of 47,000 active
# Starred values were filed as active, the others as inactive; nt = no result shown. Cut-off read from the data, not from the text of the source: active = inhibition above about 30%; inactive = the rest.
SMILES,USP8 block,USP17 inh,USP30 inh,USP28 inh
CC(=O)Nc1ccc(C(=O)OCc2cc(=O)n3c4c(sc3n2)CCCC4)cc1,-1,37*,22,24
CN1C(=O)[C@@H]2[C@@H](CCN2C(=O)Nc2ccc3c(c2)OCO3)NC(=O)[C@@H]1Cc1ccccc1,1,3,12,3
COc1cccc(-n2ccn3cc(-c4ccccc4)nc3c2=O)c1,3,33*,-59,-19
COC(=O)CN1CC2(CCN(CCC(C)C)CC2)COc2ccccc2S1(=O)=O,0,1,15,8
Cc1nc(N2CCCC2)ncc1-c1cc(=O)[nH]c(N2CCc3ccccc3C2)n1,6,78*,-28,0
Cn1nc(-c2ccccc2)c2cc(C(=O)N3CCOCC3)sc21,2,0,12,3
CC/C=C\C/C=C\C/C=C\CCCCCCCC(=O)O,39*,88*,53*,74*
COc1cc2c(=O)n(Cc3ccco3)c(=O)n(CC(=O)N3CCCCC3C)c2cc1OC (stereo unspecified),1,1,6,7
Cc1ccccc1C(=O)N1CCc2cc(-c3nc(NC(=O)C4(c5ccc(Cl)cc5)CCC4)sc3C)ccc21,3,-9,nt,nt
Cc1ccc(-n2c(=O)[nH]c3c(c2=O)C(C)(C)Cc2ccccc2-3)cc1,0,14,0,-5
CCOC(=O)c1ccc(NC(=O)Cn2cnc3c(nnn3-c3cccc(Cl)c3)c2=O)cc1,-14,33*,13,-11
O=C(NC1CCCCCC1)c1cc(-c2cccnc2)n[nH]1,-18,-6,-1,-3
N#Cc1ccc(NC(=O)COC(=O)C(Cc2c[nH]c3ccccc23)NC(=O)c2ccc(F)cc2)cc1 (stereo unspecified),-12,22,0,6
O=c1[nH]c2ccccc2cc1CN(Cc1ccco1)S(=O)(=O)c1ccc(F)cc1,10,36*,51*,34*
COc1ccccc1CNC(=O)CCCc1nnc2c(=O)n(-c3cccc(F)c3)ccn12,-10,10,-8,-6
CC1(C)Cc2c(c(N3CCCC3)nc3sc4c(NCCN5CCOCC5)ncnc4c23)CO1,11,-2,-27,-7
Cc1nc(-c2noc(-c3ccncc3)n2)cn1CC(=O)N1CCN(c2ccccc2)CC1,-19,-4,-11,-14
O=C(NCc1ccncc1)c1ccc(-n2cccn2)c(C#Cc2cccnc2)c1,-110,43*,-7,-9
CCc1cccc(NC(=O)CCc2nc3c(C)nn(-c4ccccc4)c3n(C)c2=O)c1,-1,48*,-7,-4
O=C(NCc1ccco1)c1ccc2c(c1)N(Cc1cccc(F)c1)C(=O)c1ccccc1S2,26,58*,-40,6
O=C(CCc1nnc2n(Cc3ccc(F)cc3)c(=O)c3ccccc3n12)N1CCN(C(c2ccccc2)c2ccccc2)CC1,11,13,21,12
CCOC(=O)N1CCN(C(=O)c2ccc(Cn3c(=O)[nH]c4cc(OC)c(OC)cc4c3=O)cc2)CC1,-3,-12,-16,-14
CC(C)(C)c1cc(C(=O)N2C[C@@H]3OCC(=O)N(CCc4ccccc4)[C@H]3C2)n[nH]1,1,1,31*,0
COc1ccc(CN(C(=O)Cn2c(=O)c(C#N)c3n(c2=O)CCC3)C2CC2)cc1,7,15,-72,-20
CC(C)Cc1cc(-c2nnc3sc(-c4ccco4)nn23)n[nH]1,35*,73*,-3,39*
SMILES,USP8 block,USP17 inh,USP30 inh,USP28 inh
O=C(Cn1ncc2c(=O)oc3ccccc3c21)NCc1ccc2c(c1)OCO2,42*,28,-9,2
Cc1cc(C)c2nc(N3CCCC(C(=O)NCc4cccc(F)c4)C3)sc2c1 (stereo unspecified),22,22,37*,7
CCN(C(=O)c1cccc(NC(=O)c2ccccc2)c1)c1ccccc1,-28,-24,1,3
CCN1C[C@@H]2C[C@]2(c2ccccc2OC)C(=O)c2ncccc21,94*,65*,-54,1
CC(C)Cc1nc2oc3c(N(C)CCO)ncnc3c2c2c1CCC2,0,-2,91*,40*
COc1ccccc1CN1CCC(c2nn(C)c3nccnc23)CC1,1,-15,-22,-5
O=C(NCC(c1ccc2c(c1)OCO2)N1CCOCC1)C(=O)Nc1cccc(F)c1 (stereo unspecified),0,4,-11,-3
O=C(COC(=O)c1ccccc1OCc1ccccc1)Nc1cccc2ccccc12,28,23,49*,30*
CCNC(=O)c1cccc(NC(=O)c2cc(Cl)c3c(c2)OCO3)c1,0,0,-7,31*
O=C(/C=C/c1ccc2c(c1)OCO2)Nc1nc2c(s1)COCC2,-1,65*,23,22
Cc1ccc(N(CC(=O)NCc2ccncc2)S(=O)(=O)c2ccccc2)c(C)c1,4,1,10,8

# Compound activity from PubChem BioAssay.
